For twelve compounds, growth results are on record in PubChem BioAssay (NCI).

Compounds without any hit were thinned out: in the full panel of roughly 83,000, 20% have a hit.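 Activity criterion: percent growth below 10, measured after cells in 96-well plates were exposed to a single compound concentration for 48 hours.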 A number with no mark means an inactive call. Active and inactive are the calls of the source.

The test deals with SF-268 CNS. Briefly: NCI-60 one-dose screen, 48 h (100 = growth as untreated, 0 = no growth, -100 = all killed). The following applies: 10 µM.
As to `CCN1CCN(CCC(=O)Nc2cccc(-n3cc(-c4ccncc4)c(-c4ccc(Cl)c(OC)c4)n3)c2)CC1`, the growth was 35.4%.
In the case of `O=C1/C=C/[C@@H](O)[C@@H]2C[C@@H](O)C[C@H]2/C=C/CCC[C@H](C(F)(F)F)O1` it was 17.9%; in that of `CC[C@@H](C(=O)[C@@H](C)[C@@H](O)[C@H](C)[C@@H]1O[C@@H]([C@@H](CC)C(=O)N(CC)CC)CC[C@@H]1C)C1O[C@]2(C=CC(=O)[C@]3(CC[C@@](C)([C@H]4CC[C@](O)(CC)[C@H](C)O4)O3)O2)[C@H](C)C[C@@H]1C` (some centres not stated), 46.4%; in that of `COc1ccc(-c2cc(-c3ccc(Cl)cc3)nc(SCCCCCCC(=O)NO)n2)cc1OC`, 91.9%.
`N#CCc1csc(Cc2ccccc2)n1`: the growth was 100%.
With `CC(C)(C)OC(=O)CN1CCc2c(sc3ncnc(N/N=C/c4ccccc4Br)c23)C1`, the growth was 76.9%.
For the compound `CC(CN(C)C)Oc1ccccc1NC1=C(Cl)C(=O)C(Nc2ccccc2OC(C)CN(C)C)=C(Cl)C1=O` (configuration not stated), the growth was -81.8% (active).
To `Nc1ccn(Cc2nnc(CCC(=O)c3nc4ccccc4[nH]3)o2)c(=O)n1` belongs 95.8%; to `CC(C)(C)OC(=O)CN1CCc2c(sc3ncnc(N/N=C/c4cccc5ccccc45)c23)C1`, 60.2%; to `CCOC(=O)c1cc(C(=O)c2ccc(Cl)cc2)n2ccc(-c3cc[n+](CC(=O)c4ccc(OC)cc4)cc3)cc12`, 78.5%.
Take `NS(=O)(=O)Oc1ccc(NC(=O)C2CCCCCC2)cc1`: the growth is 98.5%.
With `NNC(=O)Oc1c(Cl)cc(Cl)cc1[N+](=O)[O-]`, the growth was 102%.
